# Results taken from PubChem BioAssay.
# Where “and” joins values, the source holds several entries; their conditions need not be identical. Identical values can stand only once.
# Test: growth inhibition, single agents and combos, LFS_MB_1R, cell-based, cisplatin or BGB combos, synergistic combos for chromothripsis tumors (AID 1671452);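 note: cells exposed for 96 hours before readout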
# Conditions: LFS_MB_1R medulloblastoma cells, measured here: combination with BGB IC40, at 0.05 µM, stronger effect = higher value
row,SMILES,inhibition
1,Cc1c(N)nc(C(CC(N)=O)NCC(N)C(N)=O)nc1C(=O)NC(C(=O)NC(C)C(O)C(C)C(=O)NC(C(=O)NCCc1nc(-c2nc(C(=O)NCCC[S+](C)C)cs2)cs1)C(C)O)C(O[C@@H]1O[C@@H](CO)[C@@H](O)[C@H](O)[C@@H]1O[C@H]1O[C@H](CO)[C@@H](O)[C@H](OC(N)=O)[C@@H]1O)c1cnc[nH]1 (stereo partly drawn),-22.4% and 5.32%
2,O=c1[nH]c(=O)n(C2OC(CO)C(O)C2O)cc1F (stereo not drawn),-3.21%
3,O=P(O)(NCCCl)NCCCl,-43.7%
4,CC1(C)C(C(=O)Nc2ccc(S(=O)(=O)c3ccc(NC(=O)C4C(C)(C)C4(C)C)cc3)cc2)C1(C)C,-27.2%
5,CCC1(O)C(=O)OCc2c1cc1n(c2=O)Cc2cc3ccccc3nc2-1 (stereo not drawn),-2.41% and -26.5%
6,NC(Cc1ccc(N(CCCl)CCCl)cc1)C(=O)O (stereo not drawn),-28.4%
7,COc1cc([C@@H]2c3cc4c(cc3[C@H](O)[C@H]3COC(=O)[C@H]23)OCO4)cc(OC)c1O,-9.68% and 4.85%
8,COc1cc(C2c3cc4c(cc3C(O)C3COC(=O)C23)OCO4)cc(OC)c1OC (stereo not drawn),42.5%
